# Experimental data as given in the supplement of paper PMC12669032.
# A number with no mark means an inactive call.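 How the source made its calls: active = AUC reduced over 20% with Padj below 0.05 in at least 2 of 3 replicates; inactive = otherwise.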
# Assays:
# Experiment in all cases: growth AUC relative to DMSO control (median of replicates) (fraction); higher = more growth (less inhibition), active = hit call of the paper
# Settings in all cases: 20 µM; 24 h
# [1] = tested on: Akkermansia muciniphila
# Summary of the method: (§1)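 OD600 was recorded every hour for 24 h in anaerobic monocultures of gut bacteria kept at 37 °C in mGAM, seeded at OD600 0.05 and given 20 µM compound in 1% DMSO. The area under each growth curve was scaled to the plate median of solvent-only wells, or to row and column medians for the industrial chemical plate. Before this step, the minimum OD was set to 0. Reported values are medians of three biological replicates run on separate days.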
# [2] = tested on: Bacteroides caccae
# Summary of the method: as §1
# [3] = tested on: Bacteroides clarus
# Summary of the method: as §1
# [4] = tested on: Bacteroides dorei
# Summary of the method: as §1
# [5] = tested on: Bacteroides stercoris
# Summary of the method: as §1
# [6] = tested on: Bacteroides thetaiotaomicron
# Summary of the method: as §1
# [7] = tested on: Bacteroides uniformis
# Summary of the method: as §1
# [8] = tested on: Bifidobacterium longum subsp. longum
# Summary of the method: as §1
# [9] = tested on: Clostridium difficile
# Summary of the method: as §1
# [10] = tested on: Collinsella aerofaciens
# Summary of the method: as §1
Structure (SMILES),growth AUC [1],growth AUC [2],growth AUC [3],growth AUC [4],growth AUC [5],growth AUC [6],growth AUC [7],growth AUC [8],growth AUC [9],growth AUC [10]
CCc1cccc(C)c1N(C(=O)C(=O)O)[C@@H](C)C(=O)O,1.17,0.993,1.02,0.963,1.06,0.999,0.999,0.908,0.903,0.986
O.O=C(Nc1ccc([N+](=O)[O-])cc1Cl)c1cc(Cl)ccc1O,0.828,0.0261 (active),0.00802 (active),0.0256 (active),0.00906 (active),0.00758 (active),0.0308 (active),0.0965 (active),0.328 (active),0.865
Nc1cccc(O)c1,0.979,1.03,1.02,1,0.939,1.03,1.03,1.06,1.03,0.998
CC(C)OC(=O)c1cc(C(=O)OC(C)C)cc([N+](=O)[O-])c1,0.939,0.977,0.987,0.974,0.933,0.933,0.924,0.932,0.992,0.947
COC(=O)c1c(Cl)ccc(Cl)c1OC,1.02,1,1.01,1.04,0.942,1.02,1,1.04,1.04,1.04
CCc1nc2ncnn2c(N)c1CCCCCC(=O)O.Cl,1.06,1.03,1.07,1.03,1.14,0.988,1.02,0.963,1.01,0.996
O=[N+]([O-])c1ccc(Oc2c(Cl)cc(Cl)cc2Cl)cc1,0.832,1.02,0.907,1.01,1.07,0.971,0.914,0.985,1.02,0.935
NC(=O)c1nn(-c2c(Cl)cc(C(F)(F)F)cc2Cl)c(N)c1S(=O)C(F)(F)F (stereo not given),0.886,0.973,0.953,0.995,0.965,0.972,0.977,0.976,1,0.985
CP(=O)(O)CCC(=O)O,0.928,0.975,0.956,1.01,1.01,1.03,0.967,1.03,1.04,1
COC(=O)c1c(Cl)c(Cl)c(C(=O)OC)c(Cl)c1Cl,0.846,1.04,0.985,1.02,0.88,1.02,0.994,0.953,1.07,0.986
Nc1ccc(O)cc1,0.951,1,1.01,0.998,1.11,1.01,1.03,0.921,1.01,1.01
O=[N+]([O-])c1ccc2c(c1)Cc1ccccc1-2,0.896,0.995,1.01,0.991,0.981,0.985,1,1.06,0.992,1
CCCCOCCOCCOCc1cc2c(cc1CCC)OCO2,0.968,0.968,0.983,1.01,1.01,0.96,0.948,1.03,1.03,0.98
CCOC(=O)CSc1nc(C(C)(C)C)nn1C(=O)N(C)C,1.03,0.951,0.96,0.94,0.815,0.978,0.989,0.96,1.01,0.931
O=C(NCc1ncc(C(F)(F)F)cc1Cl)c1c(Cl)cccc1Cl,0.937,0.973,0.967,0.975,1.17,0.95,1.02,1.04,1,0.987
CCNc1nc(NC(C)CC)nc(OC)n1 (stereo not given),1.08,1.02,1,1.02,1.29,0.977,0.979,0.986,1.03,1.13
CC(C)c1cccc2c(=O)c3ccccc3sc12,1.1,0.922,1.03,0.913,1.21,0.963,0.995,1.06,0.895,0.95
CN(C)C(=O)NC1CCCCCCC1,0.984,1.01,1.01,0.996,1.09,0.99,0.972,1.01,1.03,1.01
O=C1NCCN1,1.15,1.02,1.02,1.06,1.18,1.02,0.978,1.04,0.993,1.02
c1cc2ccc3ccc4ccc5cccc6c(c1)c2c3c4c56,0.936,1,1,1.01,1,1,1,1.03,0.971,0.993
CC(C)(c1cc(Br)c(O)c(Br)c1)c1cc(Br)c(O)c(Br)c1,0.904,0.0238 (active),0.0496 (active),0.675 (active),0.0125 (active),0.662 (active),0.297 (active),0.252 (active),0.0683 (active),0.0491 (active)
CC(C)(C)C(O)/C(=C\c1ccc(Cl)cc1)n1cncn1 (stereo not given),1.05,0.903,0.987,0.919,1.19,0.958,0.973,1.04,0.991,0.969
CCc1cccc(C)c1NC(C)C(=O)O (racemic),1.21,1.01,0.98,0.931,0.965,1.03,0.996,1.04,1.03,0.985
Nc1cc(Cl)nc(C(=O)O)c1Cl,1.11,1.01,1.04,0.971,1.15,1.03,1.02,1.06,0.952,0.997
COc1c(Cl)ccc(Cl)c1C(=O)O,0.878,0.997,0.975,1.01,0.961,1,0.947,0.926,1.01,1.04
Cc1ccc(Cl)cc1,0.981,0.982,1.03,1.04,0.936,1.01,1.01,0.993,1.04,1
CCNc1nc(NCC)nc(OC)n1,0.914,1.02,1.02,1,1.01,0.967,0.992,0.957,1,0.992
